Holding throughout (design): scale not given: direction of the effect not stated beside the values
The target of experiment [1] is Protein translocase subunit SecA (Escherichia coli (strain K12)) (UniProt P10408). Put plainly: Assay to Identify E. coli SecA ATPase Inhibitors. Type of experiment: functional. The settings on record: 30 µM.
For experiment [2], the target named is T1, Ubiquitin-activating enzyme e1, putative (Leishmania donovani (strain BPK282A1)) (UniProt E9BSI1).
T1 sequence (whole entry): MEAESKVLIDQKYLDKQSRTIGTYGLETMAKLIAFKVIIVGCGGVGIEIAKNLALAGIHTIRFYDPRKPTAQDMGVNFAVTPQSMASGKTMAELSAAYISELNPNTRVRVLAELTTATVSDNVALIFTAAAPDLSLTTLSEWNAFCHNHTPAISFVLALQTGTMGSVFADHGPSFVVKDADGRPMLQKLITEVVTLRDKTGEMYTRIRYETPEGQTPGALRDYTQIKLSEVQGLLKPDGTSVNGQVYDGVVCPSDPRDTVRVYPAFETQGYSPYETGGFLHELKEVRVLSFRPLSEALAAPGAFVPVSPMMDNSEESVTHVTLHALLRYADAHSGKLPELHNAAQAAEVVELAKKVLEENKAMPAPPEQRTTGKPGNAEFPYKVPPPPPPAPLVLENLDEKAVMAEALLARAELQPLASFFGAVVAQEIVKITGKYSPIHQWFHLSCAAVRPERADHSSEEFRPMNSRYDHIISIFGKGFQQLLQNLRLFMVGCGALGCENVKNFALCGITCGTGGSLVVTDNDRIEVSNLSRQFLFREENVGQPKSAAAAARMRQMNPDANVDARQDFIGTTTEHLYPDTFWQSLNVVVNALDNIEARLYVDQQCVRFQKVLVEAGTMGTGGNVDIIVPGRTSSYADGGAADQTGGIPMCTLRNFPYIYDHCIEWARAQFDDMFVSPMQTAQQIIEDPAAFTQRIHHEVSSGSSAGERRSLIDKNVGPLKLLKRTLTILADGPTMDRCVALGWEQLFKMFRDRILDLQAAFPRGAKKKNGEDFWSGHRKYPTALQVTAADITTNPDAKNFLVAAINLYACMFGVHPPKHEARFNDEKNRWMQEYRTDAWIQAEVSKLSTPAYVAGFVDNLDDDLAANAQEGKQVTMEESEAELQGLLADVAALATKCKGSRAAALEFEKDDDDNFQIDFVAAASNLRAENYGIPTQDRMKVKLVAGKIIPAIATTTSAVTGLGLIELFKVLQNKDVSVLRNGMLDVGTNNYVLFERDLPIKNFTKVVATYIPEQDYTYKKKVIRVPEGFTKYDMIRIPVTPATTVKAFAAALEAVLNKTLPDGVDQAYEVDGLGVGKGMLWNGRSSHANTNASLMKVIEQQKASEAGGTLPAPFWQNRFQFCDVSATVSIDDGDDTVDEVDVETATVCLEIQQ
Put plainly: Leishmania donovani Ubiquitin Activating Enzyme (LdE1). Type of experiment: functional. Particulars: 30 µM.

The target in experiment [3] is AMP-activated protein kinase, AMPK (Homo sapiens) (UniProt P54646+O43741+P54619+Q9UGJ0+Q9Y478+Q13131+Q9UGI9). Put plainly: AMP-dependent Kinase enzyme assay. An in vitro enzyme assay that detects ADP turnover that is directly proportional to AMPK activity. This uses naive AMPK that is activated during the assay with MK-8722. The class given is functional. Particulars: 30 µM.

Experiment [4] deals with Sialic acid-binding Ig-like lectin 9 (Homo sapiens) (UniProt Q9Y336). Put plainly: Hs-Siglec9 ALPHAscreen SOP 20170721. The settings on record: 10 µM.
The subject of experiment [5] is Trypanosoma cruzi. Put plainly: Trypanosoma cruzi phosphomannomutase and mannose-1-phosphate guanylyltransferase assay. Type of experiment: functional. Particulars: 10 µM.
For experiment [6], the target named is T2, Arginase-2, mitochondrial (Homo sapiens) (UniProt P78540).
T2 sequence (whole entry): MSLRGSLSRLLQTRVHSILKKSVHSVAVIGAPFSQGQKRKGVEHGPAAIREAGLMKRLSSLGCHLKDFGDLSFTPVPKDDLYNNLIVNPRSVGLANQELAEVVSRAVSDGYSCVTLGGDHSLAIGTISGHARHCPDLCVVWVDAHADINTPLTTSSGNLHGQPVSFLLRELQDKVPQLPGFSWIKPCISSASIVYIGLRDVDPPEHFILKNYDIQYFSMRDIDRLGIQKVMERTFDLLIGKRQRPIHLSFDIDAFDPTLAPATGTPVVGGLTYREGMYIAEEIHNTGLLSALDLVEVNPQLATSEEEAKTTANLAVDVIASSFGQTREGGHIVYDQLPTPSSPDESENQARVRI
Put plainly: in vitro enzyme assay to detect the production of urea directly proportional to the activity of Arginase II. Also: in the data most compounds retested in dose-response had high values. Type of experiment: functional. Particulars: 33.3 µM.

In experiment [7] the target is T3, Proteasome subunit beta (Trypanosoma cruzi) (UniProt O96673).
T3 sequence (whole entry): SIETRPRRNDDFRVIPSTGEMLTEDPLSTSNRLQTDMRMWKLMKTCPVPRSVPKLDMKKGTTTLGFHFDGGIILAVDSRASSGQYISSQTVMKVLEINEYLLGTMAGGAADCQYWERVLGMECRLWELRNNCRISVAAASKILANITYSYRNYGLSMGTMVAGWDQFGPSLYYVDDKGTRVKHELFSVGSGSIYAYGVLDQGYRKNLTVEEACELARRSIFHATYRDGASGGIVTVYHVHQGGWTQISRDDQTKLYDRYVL
Put plainly: Trypanosoma cruzi proteasome chymotrypsin-like activity (TcProtChymo) assay. Also: in the data most compounds retested in dose-response had high values. Type of experiment: functional. The settings on record: 9.37 µM.

The species entered for experiment [8] is Homo sapiens. The experiment is described as follows: To identify inhibition of the IFN signalling (Jak-Stat) pathway via expression of an eGFP reporter gene under the control of an IFN-stimulated response element (ISRE) containing MxA promoter. The class given is functional. The settings on record: 30 µM.
For experiment [9], the target named is T4, Tyrosyl-tRNA synthetase, putative (Trypanosoma cruzi (strain CL Brener)) (UniProt Q4DSP6).
T4 sequence (whole entry): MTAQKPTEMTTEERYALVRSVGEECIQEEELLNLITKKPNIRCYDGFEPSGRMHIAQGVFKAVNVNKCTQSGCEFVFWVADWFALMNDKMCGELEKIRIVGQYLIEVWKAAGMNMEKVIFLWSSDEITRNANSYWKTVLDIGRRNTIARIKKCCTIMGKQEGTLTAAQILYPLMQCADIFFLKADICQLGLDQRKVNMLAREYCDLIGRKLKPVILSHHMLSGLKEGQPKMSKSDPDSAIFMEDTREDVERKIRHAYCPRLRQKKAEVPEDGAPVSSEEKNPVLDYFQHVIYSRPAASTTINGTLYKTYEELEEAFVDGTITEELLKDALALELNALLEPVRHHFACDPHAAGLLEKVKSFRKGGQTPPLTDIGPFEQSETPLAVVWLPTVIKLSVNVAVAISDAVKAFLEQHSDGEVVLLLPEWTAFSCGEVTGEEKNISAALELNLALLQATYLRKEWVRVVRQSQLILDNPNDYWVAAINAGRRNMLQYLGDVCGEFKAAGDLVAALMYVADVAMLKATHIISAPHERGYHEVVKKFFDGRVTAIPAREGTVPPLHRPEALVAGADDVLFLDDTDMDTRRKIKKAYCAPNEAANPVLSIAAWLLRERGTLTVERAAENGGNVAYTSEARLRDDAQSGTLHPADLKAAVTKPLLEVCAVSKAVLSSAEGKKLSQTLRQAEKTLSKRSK
The experiment is described as follows: Trypanosoma cruzi tyrosyl tRNA synthetase (TcYRS) _High Tyrosine SOP. Also: in the data most compounds retested in dose-response had high values. Particulars: 30 µM. The class given is functional.

Experiment [10] concerns the target T4, Tyrosyl-tRNA synthetase, putative (Trypanosoma cruzi (strain CL Brener)). The experiment is described as follows: Trypanosoma cruzi tyrosyl tRNA synthetase (TcYRS) SOP. Particulars: 30 µM. The class given is functional.
In experiment [11] the target is Chromo domain-containing protein 1 (Saccharomyces cerevisiae (strain ATCC 204508 / S288c) (Baker's yeast)) (UniProt P32657). The experiment is described as follows: ScCHD-1 Enzyme Inhibition Assay. Also: in the data most compounds retested in dose-response had high values. Type of experiment: functional. Particulars: 30 µM.

For some of these results: Entries with a potency or affinity are not part of this list.

Chain of Protein translocase subunit SecA (Escherichia coli (strain K12)) (P10408 whole entry): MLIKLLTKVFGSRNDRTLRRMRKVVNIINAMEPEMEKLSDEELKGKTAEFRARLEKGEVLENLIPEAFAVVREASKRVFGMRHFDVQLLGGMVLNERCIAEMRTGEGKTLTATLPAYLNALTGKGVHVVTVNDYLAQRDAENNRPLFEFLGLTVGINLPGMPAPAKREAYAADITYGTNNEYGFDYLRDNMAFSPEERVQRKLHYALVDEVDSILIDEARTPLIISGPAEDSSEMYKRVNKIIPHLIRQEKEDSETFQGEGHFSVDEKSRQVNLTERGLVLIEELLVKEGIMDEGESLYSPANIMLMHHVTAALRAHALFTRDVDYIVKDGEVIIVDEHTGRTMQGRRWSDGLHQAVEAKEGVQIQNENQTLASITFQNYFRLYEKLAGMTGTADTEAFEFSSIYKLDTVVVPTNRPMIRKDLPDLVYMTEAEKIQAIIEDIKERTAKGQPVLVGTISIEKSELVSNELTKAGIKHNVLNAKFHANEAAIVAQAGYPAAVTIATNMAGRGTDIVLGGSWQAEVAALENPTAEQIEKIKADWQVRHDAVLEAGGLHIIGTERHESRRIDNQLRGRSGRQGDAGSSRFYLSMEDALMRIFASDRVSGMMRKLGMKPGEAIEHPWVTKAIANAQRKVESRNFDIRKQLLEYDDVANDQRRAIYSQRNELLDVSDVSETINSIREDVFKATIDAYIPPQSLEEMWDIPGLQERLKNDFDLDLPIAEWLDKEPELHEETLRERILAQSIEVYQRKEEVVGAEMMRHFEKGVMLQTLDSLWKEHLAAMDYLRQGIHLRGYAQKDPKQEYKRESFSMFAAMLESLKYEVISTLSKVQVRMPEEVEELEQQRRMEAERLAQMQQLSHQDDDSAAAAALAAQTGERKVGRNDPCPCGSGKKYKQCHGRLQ
Chain of Chromo domain-containing protein 1 (Saccharomyces cerevisiae (strain ATCC 204508 / S288c) (Baker's yeast)) (P32657 whole entry, the tested form may be a part): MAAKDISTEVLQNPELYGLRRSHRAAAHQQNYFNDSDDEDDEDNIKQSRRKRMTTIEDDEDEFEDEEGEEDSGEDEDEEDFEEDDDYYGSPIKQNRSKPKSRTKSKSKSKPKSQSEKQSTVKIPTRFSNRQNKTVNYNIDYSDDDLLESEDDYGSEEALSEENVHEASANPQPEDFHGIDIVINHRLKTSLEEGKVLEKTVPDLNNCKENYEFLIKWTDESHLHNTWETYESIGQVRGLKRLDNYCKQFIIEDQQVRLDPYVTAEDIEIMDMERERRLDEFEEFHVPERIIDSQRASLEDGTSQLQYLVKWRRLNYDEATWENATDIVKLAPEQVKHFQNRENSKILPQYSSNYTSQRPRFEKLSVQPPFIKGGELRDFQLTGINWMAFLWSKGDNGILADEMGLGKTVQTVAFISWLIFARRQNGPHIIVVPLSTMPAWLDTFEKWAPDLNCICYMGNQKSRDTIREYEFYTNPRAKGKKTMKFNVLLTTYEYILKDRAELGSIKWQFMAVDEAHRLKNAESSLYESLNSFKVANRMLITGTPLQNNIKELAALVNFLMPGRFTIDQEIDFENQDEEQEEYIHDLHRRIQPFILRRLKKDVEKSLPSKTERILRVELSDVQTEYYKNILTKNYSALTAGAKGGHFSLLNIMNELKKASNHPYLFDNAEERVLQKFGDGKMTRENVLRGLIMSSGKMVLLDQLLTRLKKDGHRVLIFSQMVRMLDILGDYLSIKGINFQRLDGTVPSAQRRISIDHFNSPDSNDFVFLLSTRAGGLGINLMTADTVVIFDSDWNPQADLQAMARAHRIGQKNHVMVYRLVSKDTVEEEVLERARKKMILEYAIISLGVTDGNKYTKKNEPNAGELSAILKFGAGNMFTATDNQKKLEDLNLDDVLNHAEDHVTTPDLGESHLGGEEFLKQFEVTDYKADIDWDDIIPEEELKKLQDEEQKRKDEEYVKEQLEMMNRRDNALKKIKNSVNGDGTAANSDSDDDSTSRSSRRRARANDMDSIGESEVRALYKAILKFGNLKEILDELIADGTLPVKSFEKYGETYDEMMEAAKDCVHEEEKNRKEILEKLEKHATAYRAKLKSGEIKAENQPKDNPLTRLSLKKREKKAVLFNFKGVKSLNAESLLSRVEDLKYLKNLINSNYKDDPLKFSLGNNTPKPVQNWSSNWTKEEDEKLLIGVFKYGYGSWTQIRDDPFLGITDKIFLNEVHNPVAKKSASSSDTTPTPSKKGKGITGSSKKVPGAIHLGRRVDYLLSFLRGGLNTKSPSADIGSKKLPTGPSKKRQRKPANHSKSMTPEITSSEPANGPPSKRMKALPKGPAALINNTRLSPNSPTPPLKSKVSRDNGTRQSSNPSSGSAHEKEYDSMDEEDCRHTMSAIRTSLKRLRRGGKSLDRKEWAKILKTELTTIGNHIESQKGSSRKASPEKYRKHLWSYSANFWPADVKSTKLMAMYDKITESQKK
Chain of Sialic acid-binding Ig-like lectin 9 (Homo sapiens) (Q9Y336 whole entry): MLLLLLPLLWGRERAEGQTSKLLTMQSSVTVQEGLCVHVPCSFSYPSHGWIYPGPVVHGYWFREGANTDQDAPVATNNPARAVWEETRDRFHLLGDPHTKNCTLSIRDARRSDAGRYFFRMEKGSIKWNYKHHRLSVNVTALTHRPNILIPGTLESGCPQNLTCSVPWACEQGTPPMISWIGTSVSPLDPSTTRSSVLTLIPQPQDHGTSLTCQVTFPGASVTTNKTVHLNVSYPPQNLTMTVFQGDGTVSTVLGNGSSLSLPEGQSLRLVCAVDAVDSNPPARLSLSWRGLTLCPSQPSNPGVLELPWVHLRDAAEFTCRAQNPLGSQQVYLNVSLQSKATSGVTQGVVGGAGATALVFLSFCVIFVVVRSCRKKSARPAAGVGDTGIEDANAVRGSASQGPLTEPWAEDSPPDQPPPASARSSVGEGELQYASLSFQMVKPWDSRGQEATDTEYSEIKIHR

As for `COc1cc2nc(C)n(CC(=O)O)c(=O)c2cc1OC`, the Percent Effect in experiment [1] was -4.09%; in [2], 6.67%; in experiment [3], 6.76%; in experiment [4], 2.01%; in experiment [5], -0.982%; in experiment [6], 1.23%. The Percent Effect was 13.1% in experiment [7]; 19.2% in [8]; 8.47% in experiment [9]; 12.8% in experiment [10]; -7.94% in experiment [11].
Consider `Cc1nc(C)n(CC2CCCN(CCOc3cccc(C#N)c3)C2)n1` (stereo not drawn), for which the Percent Effect is 1.74% in [1]; 21.6% in experiment [2]; 7.7% in [3]; 4.91% in experiment [4]; -8.4% in experiment [5]; 24.9% in experiment [6]. In addition, the Percent Effect in experiment [7] is 11.2%; in [8], 17.4%; in [9], 0.493%; in experiment [10] it was -1.24%; in [11] it was -4.16%.
For `COc1ccc2c(c1)CCCN2Cc1nc2c(cnn2C)c(=O)[nH]1`, the Percent Effect in experiment [1] was -3.64%; in experiment [2], 20.2%; in [3], -9.32%; in experiment [4], -0.208%; in experiment [5] it was -2.36%; in experiment [6], 2.28%. In addition, the Percent Effect in [7] is 3.52%; in experiment [8] it was 3.6%; in [9] it was 9.36%; in experiment [10], 16.5%; in [11], -5.55%.
For `CCOCC(O)CN1CCN(C(=O)C2CC2)CC1` (stereo not drawn), the Percent Effect in experiment [1] was -3.95%; in experiment [2], 16.2%; in experiment [3] it was 86.5%; in [4] it was -5.78%; in [5], 1.04%; in experiment [6], -8.42%. Also, the Percent Effect is 2.52% in experiment [7]; 10.7% in [8]; 9.36% in experiment [9]; 16.1% in experiment [10]; -7.42% in experiment [11].
As for `CC(C)c1noc(CN2CCN(C(=O)c3ccccc3F)CC2)n1`, the Percent Effect was -4.33% in [1]; 13.5% in experiment [2]; -4.45% in [3]; 3.5% in [4]; -2.32% in experiment [5]; -3.88% in [6]. Further, the Percent Effect stood at 6.82% in experiment [7]; 23.6% in experiment [8]; 7.92% in [9]; 18.3% in [10]; 0.419% in experiment [11].
Turning to `Cc1ncc(CNC(=O)c2nn(C)c3c2CS(=O)(=O)CC3)s1`, the Percent Effect in experiment [1] was -3.9%; in experiment [2], 9.33%; in [3], 3.53%; in experiment [4], 5.84%; in [5] it was 3.73%; in experiment [6], -6.16%. Besides, the Percent Effect was 13.3% in experiment [7]; 4.95% in experiment [8]; 9.52% in experiment [9]; 12.8% in experiment [10]; -9.87% in [11].
For `CCn1ccnc1CN1CCCN(C(=O)Cn2nc(C)cc2C)CC1`, the Percent Effect in experiment [1] was -2.55%; in [2], 0%; in [3], 9.91%; in [4] it was -9.39%; in experiment [5], 1.08%; in experiment [6], -0.21%. For the same compound, the Percent Effect in [7] is 3.31%; in [8], -12.9%; in [9] it was -1.91%; in [10], 0%; in [11], -14.3%.
Consider `CCN(CC)C(=O)c1ccn(COc2ccccc2)n1`, for which the Percent Effect in [1] is -2.87%; in experiment [2], -4%; in experiment [3], 2.57%; in [4], 5.83%; in experiment [5] it was 4.32%; in experiment [6], -2.99%. In addition, the Percent Effect in experiment [7] is 8.5%; in experiment [8], 1.5%; in experiment [9], 5.29%; in experiment [10], 10.3%; in experiment [11], -0.306%.

The values are drawn from ChEMBL document CHEMBL3988442, “University of Dundee, Small-Polar-MMV Screening Library” (2021).
